This is an account of results in ChEMBL document CHEMBL3988442, “University of Dundee, Small-Polar-MMV Screening Library” (2021).

SMILES strings stand for the structures. For some of these results: Measured potencies and affinities stand elsewhere.

Parameters in all cases: scale not given: direction of the effect not stated beside the values
The target of assay [1] is Protein translocase subunit SecA (Escherichia coli (strain K12)) (UniProt P10408). The assay is described as follows: Assay to Identify E. coli SecA ATPase Inhibitors. It counts as functional. To be noted: 30 µM.
Sequence of Protein translocase subunit SecA (Escherichia coli (strain K12)) (P10408 whole entry): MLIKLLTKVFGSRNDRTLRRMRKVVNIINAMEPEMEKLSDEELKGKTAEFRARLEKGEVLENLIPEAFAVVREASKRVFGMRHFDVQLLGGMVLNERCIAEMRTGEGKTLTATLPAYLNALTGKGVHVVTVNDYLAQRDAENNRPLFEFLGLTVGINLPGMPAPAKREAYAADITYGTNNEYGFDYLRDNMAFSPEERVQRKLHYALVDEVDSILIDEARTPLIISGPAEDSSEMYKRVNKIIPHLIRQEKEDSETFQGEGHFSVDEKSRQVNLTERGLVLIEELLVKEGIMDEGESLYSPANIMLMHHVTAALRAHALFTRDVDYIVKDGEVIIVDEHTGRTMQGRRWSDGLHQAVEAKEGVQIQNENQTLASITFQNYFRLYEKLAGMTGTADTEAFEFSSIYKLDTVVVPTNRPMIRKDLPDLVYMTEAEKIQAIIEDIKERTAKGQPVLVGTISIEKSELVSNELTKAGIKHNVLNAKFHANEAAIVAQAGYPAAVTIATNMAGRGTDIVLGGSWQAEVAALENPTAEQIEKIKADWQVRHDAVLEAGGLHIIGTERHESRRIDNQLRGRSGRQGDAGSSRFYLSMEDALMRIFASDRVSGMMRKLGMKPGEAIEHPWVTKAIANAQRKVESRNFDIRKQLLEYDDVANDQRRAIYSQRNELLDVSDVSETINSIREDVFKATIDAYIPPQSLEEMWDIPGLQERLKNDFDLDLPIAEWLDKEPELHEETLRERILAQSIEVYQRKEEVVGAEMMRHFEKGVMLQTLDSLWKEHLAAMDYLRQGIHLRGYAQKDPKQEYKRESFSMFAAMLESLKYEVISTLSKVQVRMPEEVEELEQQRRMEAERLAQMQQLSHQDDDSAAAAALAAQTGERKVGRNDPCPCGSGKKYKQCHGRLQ
Assay [2] addresses T1, Ubiquitin-activating enzyme e1, putative (Leishmania donovani (strain BPK282A1)) (UniProt E9BSI1).
T1 sequence (whole entry): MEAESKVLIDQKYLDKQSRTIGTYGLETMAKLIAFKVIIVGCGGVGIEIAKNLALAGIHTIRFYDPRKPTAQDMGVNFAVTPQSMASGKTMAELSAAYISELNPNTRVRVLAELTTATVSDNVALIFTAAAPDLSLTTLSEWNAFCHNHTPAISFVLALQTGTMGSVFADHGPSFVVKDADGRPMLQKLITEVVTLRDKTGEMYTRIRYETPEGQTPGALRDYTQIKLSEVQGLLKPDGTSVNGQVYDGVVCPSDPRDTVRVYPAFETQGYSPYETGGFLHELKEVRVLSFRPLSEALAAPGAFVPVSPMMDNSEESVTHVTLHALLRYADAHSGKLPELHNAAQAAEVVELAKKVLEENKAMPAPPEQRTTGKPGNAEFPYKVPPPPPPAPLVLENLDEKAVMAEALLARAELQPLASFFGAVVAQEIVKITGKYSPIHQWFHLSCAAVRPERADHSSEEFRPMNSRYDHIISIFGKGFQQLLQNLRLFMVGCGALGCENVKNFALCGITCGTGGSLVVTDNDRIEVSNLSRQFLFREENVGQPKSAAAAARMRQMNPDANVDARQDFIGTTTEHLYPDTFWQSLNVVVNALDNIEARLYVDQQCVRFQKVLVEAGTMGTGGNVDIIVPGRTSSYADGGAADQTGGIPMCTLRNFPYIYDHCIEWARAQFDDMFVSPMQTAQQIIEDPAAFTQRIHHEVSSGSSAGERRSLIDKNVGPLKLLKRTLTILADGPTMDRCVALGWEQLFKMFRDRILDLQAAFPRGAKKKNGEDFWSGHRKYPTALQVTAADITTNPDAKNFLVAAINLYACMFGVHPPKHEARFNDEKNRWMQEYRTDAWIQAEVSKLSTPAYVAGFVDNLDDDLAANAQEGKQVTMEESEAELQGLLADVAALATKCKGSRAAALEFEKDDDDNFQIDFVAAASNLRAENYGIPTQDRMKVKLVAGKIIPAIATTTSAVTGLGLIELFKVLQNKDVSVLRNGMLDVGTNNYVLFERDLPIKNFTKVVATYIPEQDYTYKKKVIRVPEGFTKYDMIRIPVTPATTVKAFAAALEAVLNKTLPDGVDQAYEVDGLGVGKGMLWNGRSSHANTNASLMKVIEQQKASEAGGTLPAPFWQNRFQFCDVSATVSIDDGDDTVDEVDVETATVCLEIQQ
The assay is described as follows: Leishmania donovani Ubiquitin Activating Enzyme (LdE1). In kind it is functional. To be noted: 30 µM.

The target of assay [3] is AMP-activated protein kinase, AMPK (Homo sapiens) (UniProt P54646+O43741+P54619+Q9UGJ0+Q9Y478+Q13131+Q9UGI9). The assay is described as follows: AMP-dependent Kinase enzyme assay. An in vitro enzyme assay that detects ADP turnover that is directly proportional to AMPK activity. This uses naive AMPK that is activated during the assay with MK-8722. It counts as functional. To be noted: 30 µM.

In assay [4] the target is Sialic acid-binding Ig-like lectin 9 (Homo sapiens) (UniProt Q9Y336). The assay is described as follows: Hs-Siglec9 ALPHAscreen SOP 20170721. To be noted: 10 µM. For orientation: Alpha assays give light when donor and acceptor beads are brought close together.
Sequence of Sialic acid-binding Ig-like lectin 9 (Homo sapiens) (Q9Y336 whole entry): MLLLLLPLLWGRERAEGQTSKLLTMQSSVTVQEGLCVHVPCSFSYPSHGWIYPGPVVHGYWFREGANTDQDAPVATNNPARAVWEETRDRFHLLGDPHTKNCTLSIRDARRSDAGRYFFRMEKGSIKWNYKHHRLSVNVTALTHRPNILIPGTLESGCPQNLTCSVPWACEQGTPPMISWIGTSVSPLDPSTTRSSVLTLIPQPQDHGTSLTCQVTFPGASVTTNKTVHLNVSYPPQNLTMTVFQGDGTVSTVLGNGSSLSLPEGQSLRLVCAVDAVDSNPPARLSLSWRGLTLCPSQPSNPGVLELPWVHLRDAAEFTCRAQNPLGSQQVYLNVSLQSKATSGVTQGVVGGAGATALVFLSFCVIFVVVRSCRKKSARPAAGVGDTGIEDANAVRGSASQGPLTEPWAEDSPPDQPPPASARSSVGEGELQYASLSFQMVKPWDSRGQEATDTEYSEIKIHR
The next assay deals with Trypanosoma cruzi. The assay is described as follows: Trypanosoma cruzi phosphomannomutase and mannose-1-phosphate guanylyltransferase assay. In kind it is functional. To be noted: 10 µM.
Assay [5] addresses T2, Arginase-2, mitochondrial (Homo sapiens) (UniProt P78540).
T2 sequence (whole entry): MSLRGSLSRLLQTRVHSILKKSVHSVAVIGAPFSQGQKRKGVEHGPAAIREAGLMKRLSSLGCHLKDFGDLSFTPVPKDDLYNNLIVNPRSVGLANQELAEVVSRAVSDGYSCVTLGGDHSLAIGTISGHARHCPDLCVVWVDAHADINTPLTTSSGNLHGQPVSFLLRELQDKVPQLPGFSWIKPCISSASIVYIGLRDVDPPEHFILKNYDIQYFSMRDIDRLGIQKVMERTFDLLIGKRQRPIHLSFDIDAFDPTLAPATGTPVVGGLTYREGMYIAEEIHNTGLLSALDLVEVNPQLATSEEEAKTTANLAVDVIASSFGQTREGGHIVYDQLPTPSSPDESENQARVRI
The assay is described as follows: in vitro enzyme assay to detect the production of urea directly proportional to the activity of Arginase II. Further: in the data most compounds retested in dose-response had high values. It counts as functional. To be noted: 33.3 µM.

The target of assay [6] is T3, Proteasome subunit beta (Trypanosoma cruzi) (UniProt O96673).
T3 sequence (whole entry): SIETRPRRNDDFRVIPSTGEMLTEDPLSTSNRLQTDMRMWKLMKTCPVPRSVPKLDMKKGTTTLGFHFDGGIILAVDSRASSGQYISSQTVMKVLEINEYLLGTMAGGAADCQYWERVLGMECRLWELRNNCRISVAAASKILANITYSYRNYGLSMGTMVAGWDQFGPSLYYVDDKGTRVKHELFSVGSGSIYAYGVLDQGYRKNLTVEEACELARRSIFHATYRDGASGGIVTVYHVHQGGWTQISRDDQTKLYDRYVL
The assay is described as follows: Trypanosoma cruzi proteasome chymotrypsin-like activity (TcProtChymo) assay. Further: in the data most compounds retested in dose-response had high values. It counts as functional. To be noted: 9.37 µM.

The species named for another assay is Homo sapiens. Description: To identify inhibition of the IFN signalling (Jak-Stat) pathway via expression of an eGFP reporter gene under the control of an IFN-stimulated response element (ISRE) containing MxA promoter. It counts as functional. To be noted: 30 µM. In general terms: Reporter assays use an easily measured gene product as a stand-in for the process of interest.

Assay [7] concerns the target T4, Tyrosyl-tRNA synthetase, putative (Trypanosoma cruzi (strain CL Brener)) (UniProt Q4DSP6).
T4 sequence (whole entry): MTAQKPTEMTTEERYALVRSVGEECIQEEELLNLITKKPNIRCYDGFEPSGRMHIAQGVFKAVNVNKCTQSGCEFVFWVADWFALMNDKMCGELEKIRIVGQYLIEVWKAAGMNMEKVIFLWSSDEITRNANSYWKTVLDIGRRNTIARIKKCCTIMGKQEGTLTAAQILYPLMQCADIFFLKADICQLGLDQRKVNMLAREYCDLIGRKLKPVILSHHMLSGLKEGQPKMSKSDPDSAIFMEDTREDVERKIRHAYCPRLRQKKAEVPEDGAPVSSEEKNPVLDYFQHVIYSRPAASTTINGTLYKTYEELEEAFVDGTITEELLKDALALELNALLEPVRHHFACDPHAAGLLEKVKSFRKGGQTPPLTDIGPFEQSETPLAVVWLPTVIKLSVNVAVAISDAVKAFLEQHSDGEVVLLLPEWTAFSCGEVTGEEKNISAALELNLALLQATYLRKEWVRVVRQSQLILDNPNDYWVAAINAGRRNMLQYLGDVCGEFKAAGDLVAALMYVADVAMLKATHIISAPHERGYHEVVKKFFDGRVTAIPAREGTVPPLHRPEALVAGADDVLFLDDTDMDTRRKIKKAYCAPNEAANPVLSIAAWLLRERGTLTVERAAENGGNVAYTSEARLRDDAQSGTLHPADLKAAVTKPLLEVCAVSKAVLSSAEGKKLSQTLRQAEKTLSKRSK
The assay is described as follows: Trypanosoma cruzi tyrosyl tRNA synthetase (TcYRS) _High Tyrosine SOP. Further: in the data most compounds retested in dose-response had high values. In kind it is functional. To be noted: 30 µM.

Assay [8] has as its target T4, Tyrosyl-tRNA synthetase, putative (Trypanosoma cruzi (strain CL Brener)). Description: Trypanosoma cruzi tyrosyl tRNA synthetase (TcYRS) SOP. To be noted: 30 µM. In kind it is functional.
For assay [9], the target named is Chromo domain-containing protein 1 (Saccharomyces cerevisiae (strain ATCC 204508 / S288c) (Baker's yeast)) (UniProt P32657). The assay is described as follows: ScCHD-1 Enzyme Inhibition Assay. Further: in the data most compounds retested in dose-response had high values. It counts as functional. To be noted: 30 µM.
Sequence of Chromo domain-containing protein 1 (Saccharomyces cerevisiae (strain ATCC 204508 / S288c) (Baker's yeast)) (P32657 whole entry, the tested form may be a part): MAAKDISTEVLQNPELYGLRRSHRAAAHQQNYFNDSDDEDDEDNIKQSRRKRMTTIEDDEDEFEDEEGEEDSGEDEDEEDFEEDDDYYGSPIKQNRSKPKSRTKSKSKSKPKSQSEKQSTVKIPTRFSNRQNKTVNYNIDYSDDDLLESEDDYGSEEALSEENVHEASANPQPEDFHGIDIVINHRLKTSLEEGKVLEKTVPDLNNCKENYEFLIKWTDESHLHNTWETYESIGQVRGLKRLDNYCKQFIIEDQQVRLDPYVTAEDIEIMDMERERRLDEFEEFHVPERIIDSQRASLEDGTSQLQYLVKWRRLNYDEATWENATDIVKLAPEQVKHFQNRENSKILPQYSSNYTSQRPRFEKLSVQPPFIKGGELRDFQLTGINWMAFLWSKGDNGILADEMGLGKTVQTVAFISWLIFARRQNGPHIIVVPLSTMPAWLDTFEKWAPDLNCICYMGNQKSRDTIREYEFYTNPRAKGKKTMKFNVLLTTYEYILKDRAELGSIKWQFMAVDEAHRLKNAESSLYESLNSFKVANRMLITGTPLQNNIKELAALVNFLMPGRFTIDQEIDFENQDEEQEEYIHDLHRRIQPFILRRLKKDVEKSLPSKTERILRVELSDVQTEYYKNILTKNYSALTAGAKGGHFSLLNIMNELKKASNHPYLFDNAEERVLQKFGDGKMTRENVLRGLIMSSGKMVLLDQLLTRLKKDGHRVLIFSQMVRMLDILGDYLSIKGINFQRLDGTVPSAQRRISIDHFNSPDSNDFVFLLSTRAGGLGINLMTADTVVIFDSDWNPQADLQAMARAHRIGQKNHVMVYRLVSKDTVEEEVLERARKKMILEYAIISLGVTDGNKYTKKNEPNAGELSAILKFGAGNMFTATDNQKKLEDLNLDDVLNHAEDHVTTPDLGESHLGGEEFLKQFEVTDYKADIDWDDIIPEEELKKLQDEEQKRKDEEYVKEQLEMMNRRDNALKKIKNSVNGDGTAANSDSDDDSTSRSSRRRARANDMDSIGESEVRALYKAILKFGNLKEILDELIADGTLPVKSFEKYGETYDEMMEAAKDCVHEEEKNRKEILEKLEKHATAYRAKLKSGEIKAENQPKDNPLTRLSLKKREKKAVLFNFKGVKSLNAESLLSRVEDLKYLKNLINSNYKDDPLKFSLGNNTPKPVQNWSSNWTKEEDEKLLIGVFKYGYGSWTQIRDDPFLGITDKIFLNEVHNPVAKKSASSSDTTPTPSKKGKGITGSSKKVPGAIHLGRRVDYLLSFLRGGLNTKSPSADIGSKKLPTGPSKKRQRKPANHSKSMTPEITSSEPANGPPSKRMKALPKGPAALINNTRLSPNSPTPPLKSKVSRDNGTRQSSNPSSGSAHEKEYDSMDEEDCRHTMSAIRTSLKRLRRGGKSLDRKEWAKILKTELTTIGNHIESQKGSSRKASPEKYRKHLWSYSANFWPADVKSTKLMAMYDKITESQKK

`Cc1nnc([C@@H]2CC[C@@H]3[C@@H](CCN3S(=O)(=O)c3cccnc3)O2)o1`: the Percent Effect was -6.5% in [1]; 10.8% in assay [2]; 7.11% in assay [3]; -2.36% in [4]; -1.07% with Trypanosoma cruzi; 6.05% in assay [5]. The Percent Effect in [6] is 15.7%; in the assay listed under Homo sapiens, -6.25%; in [7], 15.1%; in assay [8], 12.8%; in [9], -1.2%.
Turning to `Cc1csc(N2CCN(C(=O)Cc3ccsc3)CC2)n1`, the Percent Effect in [1] was -6.47%; in [2], 21.6%; in assay [3] it was -0.587%; in assay [4], 9.11%; with Trypanosoma cruzi, 7.26%; in assay [5] it was 3.21%. The Percent Effect is 20.9% in assay [6]; 5.74% in the assay listed under Homo sapiens; 10.3% in [7]; 30.9% in [8]; -10.7% in [9].
For the compound `CCc1c(C(=O)N2CCN(CC(N)=O)CC2)cnn1C(C)(C)C`, the Percent Effect in assay [1] was -6.88%; in [2], 13.2%; in assay [3] it was -1.82%; in [4], 18.1%; with Trypanosoma cruzi it was 5.32%; in assay [5] it was 3.6%. Also, the Percent Effect was 11.9% in assay [6]; -6.74% in the assay listed under Homo sapiens; 4.43% in assay [7]; 11.1% in [8]; -7.68% in [9].
As for `Cn1ccc(C(=O)N2CCC(Cc3cccc4cccnc34)C2)n1` (stereo unspecified), the Percent Effect in assay [1] is -2.61%; in [2], 9.46%; in assay [3], 13.5%; in assay [4], 3.85%; with Trypanosoma cruzi, -5.73%; in [5], -2.09%. The Percent Effect in assay [6] turned out to be 4.68%; in the assay filed under Homo sapiens, 16.3%; in [7], 5.38%; in assay [8], 6.49%; in assay [9], 0.402%.
As for `Cn1ccc2c(C(=O)N3CCC(C(N)=O)CC3)cccc21`, the Percent Effect in assay [1] was 0.857%; in assay [2], 14.7%; in assay [3] it was 2.71%; in assay [4] it was -1.54%; in the assay on Trypanosoma cruzi, -4.13%; in assay [5], -9.68%. Besides, the Percent Effect was 13.1% in assay [6]; 7.15% in the assay filed under Homo sapiens; 8.47% in [7]; 17.9% in assay [8]; -10.7% in [9].
As for `Cc1noc2ncc(C(=O)NCC3CCOC3)cc12` (stereo unspecified), the Percent Effect in assay [1] is -4.3%; in assay [2], 0%; in [3] it was -6.17%; in assay [4], -5.94%; in the assay with Trypanosoma cruzi, -6.96%; in assay [5], 1.53%. Also, the Percent Effect in assay [6] is 6.35%; in the assay filed under Homo sapiens, 26.5%; in assay [7], 2.45%; in [8], 0%; in assay [9], -12.5%.
With `COc1ccc(CCN2CCN(C(=O)c3scnc3C)CC2)cc1`, the Percent Effect was -2.7% in assay [1]; 10.5% in [2]; 2.58% in [3]; 0.569% in [4]; 3.8% in the assay on Trypanosoma cruzi; -3.55% in [5]. Also, the Percent Effect is 16% in [6]; -22.1% in the assay filed under Homo sapiens; 6.38% in [7]; 10.4% in assay [8]; -3.62% in assay [9].
On to `CCC1CN(C(=O)Nc2cnc3c(cnn3C(C)C)c2)CCO1` (stereo unspecified), for which the Percent Effect in assay [1] was 0.162%; in assay [2], 13.5%; in assay [3], -1.29%; in [4], 10.7%; with Trypanosoma cruzi, -5.48%; in assay [5] it was 0.554%. For the same compound, the Percent Effect in assay [6] is 17.6%; in the assay listed under Homo sapiens, 22.8%; in assay [7] it was 6.93%; in assay [8] it was 18.3%; in assay [9] it was -2.08%.
For `CC(C)Oc1cc(N2CCC(N3CCC(O)CC3)CC2)nc(N)n1`, the Percent Effect was 0.0362% in assay [1]; 8.11% in [2]; -10% in [3]; 8.23% in assay [4]; 4.63% with Trypanosoma cruzi; -0.476% in [5]. Moreover, the Percent Effect is 11% in assay [6]; 12.1% in the assay filed under Homo sapiens; 8.99% in [7]; 17.1% in assay [8]; -4.42% in [9].
With `Cc1ccc([C@]2(O)CC[C@H]3CN(Cc4cc(C)c(O)c(C)c4)C[C@H]32)nc1`, the Percent Effect in assay [1] is -2.94%; in assay [2], 6.76%; in assay [3], 23.7%; in [4], 8.26%; with Trypanosoma cruzi it was -2.37%; in assay [5], -5.34%. Also, the Percent Effect was 8.58% in [6]; 11.6% in the assay filed under Homo sapiens; 0% in [7]; 6.49% in assay [8]; -9.68% in [9].
Regarding `COc1ccc2c(c1)C1(CCN(Cc3ccncc3)CC1)N(C)CC2`, the Percent Effect was -3.01% in assay [1]; 7.79% in assay [2]; 2.38% in [3]; 7.8% in assay [4]; -3.06% with Trypanosoma cruzi; 0.645% in [5]. The Percent Effect in assay [6] was 14.4%; in the assay listed under Homo sapiens, -6.76%; in [7] it was 0%; in assay [8], 3.85%; in assay [9], -8.34%.
